Only some compounds are listed: those with a hit (about 8.9% of all), similar ones and a draw of the others.
ALOX12 inhib – blocks human 12-lipoxygenase activity; P18054; purified 12-hLO, xylenol orange hydroperoxide absorbance; Potency, µM (top dose mostly 57.1 µM), for the others: at the top dose activity change, negative = inhibition, most hits filed as inhibitors; 0.12% of 150,000 active; note: potency is the fitted concentration of half-maximal effect; nearly all actives have a fitted effect of over 55% in size
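Purified human 12hLO (150 nM), preincubated 15 min with compound, then 40 uM arachidonic acid for 30 min, room temperature, Hepes pH 7.0 with 0.01% Triton X-100. Hydroperoxide detected by ferrous iron/xylenol orange; 573/405 nm absorbance ratio gives reaction progress.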
IMPase inh – cell-permeable inhibitors of inositol monophosphatase (IMPase); 120,000 tested, under 10 active; AID 901; P97697; CHO-M1 cells, IP1 accumulation, HTRF TR-FRET ratio; inhibition (IP1 accumulation), % at 46.1 µM; active = well fitted curve in the direction sought with a large enough effect in the signal ratio, not every such curve was filed as active; inconclusive = small, poorly fitted or top-dose-only effect, or a change in a side signal; inactive = no such curve, though single readings can be large or run the other way; the % refers to the signal ratio;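 note: cells stimulated with carbachol in lithium chloride buffer; plate controls were DMSO basal wells for no effect and reference inhibitor wells for full effect; higher means more IMPase inhibition seen as more IP1 and lower FRET ratio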
Target sequence (P97697 whole entry, looked up): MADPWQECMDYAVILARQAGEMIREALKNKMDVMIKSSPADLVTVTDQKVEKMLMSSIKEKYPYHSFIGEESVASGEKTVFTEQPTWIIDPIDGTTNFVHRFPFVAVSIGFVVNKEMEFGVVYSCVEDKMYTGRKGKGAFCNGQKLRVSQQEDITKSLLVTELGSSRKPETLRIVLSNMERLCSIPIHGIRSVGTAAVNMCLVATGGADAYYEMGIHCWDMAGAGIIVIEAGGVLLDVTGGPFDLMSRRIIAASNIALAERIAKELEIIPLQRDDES
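CHO-M1 cells (CHO stably expressing M1 receptor), compound up to 46 uM final, stimulated with carbachol (50 uM as added) in buffer with 50mM LiCl, pH 7.4, 30 min at 37C. Cytosolic IP1 read by TR-FRET; AC50 from Hill fits.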
IMPase Li cell – membrane-permeable IMPase blocker, potentiated with lithium. CHO-M1 cells, IP1 TR-FRET (IP-One), carbachol + lithium. Potency, µM (top dose mostly 59.4 µM), for the others: top-dose activity, negative = IMPase inhibition, actives largely listed as inhibitors. 0.35% of 210,000 active. AID 1457;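 note: IP1 builds up when IMPase is blocked and the TR-FRET signal falls; potency is the fitted concentration of half-maximal effect; plate controls were basal vehicle for no effect and high inhibitor control for full effect; nearly all actives have a fitted effect of over 50% in size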
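CHO cells stably expressing M1 receptor (2000/well, cultured 16–30 h) treated 30 min at 37C with compound plus low lithium. Cytosolic IP1 by TR-FRET (665/620 ratio and 620 channel) after 10 min lysis; AC50 by Hill fit.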
HPGD block – blocks human HPGD enzyme activity | 4.3% of 150,000 active | AID 894 | P15428 | purified HPGD, NADH fluorescence kinetic, PGE2 substrate | Potency, µM, for the others: at the top dose activity change, negative = inhibition, actives largely listed as inhibitors; active = well fitted inhibition curve with a large enough effect, not every such curve was filed as active; inconclusive = small, poorly fitted or top-dose-only effect, or another doubt; inactive = no such curve, though single readings can be large or run the other way; note: potency is the fitted concentration of half-maximal effect
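NADH formation kinetics: reaction with 30 uM PGE2 and 1 mM NAD+ (final), 20 nM enzyme, Tris-HCl pH 8 with Tween 20, after 15 min compound preincubation at room temperature. Fluorescence change, last versus first of five reads.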
NPSR antag – neuropeptide S receptor (human) antagonism, cAMP. 1% of 220,000 active. Potency, µM (highest dose often 38.3 µM), without a hit: top-dose activity change, negative = inhibition, hits mostly inhibitors. Q6W5P4. CHO-NPSR cells, cAMP TR-FRET, antagonist mode. AID 1461; note: potency is the fitted concentration of half-maximal effect; nearly all actives have a fitted effect of over 50% in size
ALDH1A1 inh – blocks purified human ALDH1A1 activity. Potency, µM (top dose mostly 75.3 µM), for the others: at the highest dose activity, negative = inhibition, most hits filed as inhibitors. P00352. Purified ALDH1A1, NADH fluorescence, propionaldehyde substrate. 7.3% of 220,000 active; active = well fitted inhibition curve with a large enough effect, not every such curve was filed as active; inconclusive = small, poorly fitted or top-dose-only effect, or another doubt; inactive = no such curve, though single readings can be large or run the other way;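 note: potency is the fitted concentration of half-maximal effect; plate controls were no enzyme wells and a reference inhibitor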
Target sequence (P00352 whole entry, looked up): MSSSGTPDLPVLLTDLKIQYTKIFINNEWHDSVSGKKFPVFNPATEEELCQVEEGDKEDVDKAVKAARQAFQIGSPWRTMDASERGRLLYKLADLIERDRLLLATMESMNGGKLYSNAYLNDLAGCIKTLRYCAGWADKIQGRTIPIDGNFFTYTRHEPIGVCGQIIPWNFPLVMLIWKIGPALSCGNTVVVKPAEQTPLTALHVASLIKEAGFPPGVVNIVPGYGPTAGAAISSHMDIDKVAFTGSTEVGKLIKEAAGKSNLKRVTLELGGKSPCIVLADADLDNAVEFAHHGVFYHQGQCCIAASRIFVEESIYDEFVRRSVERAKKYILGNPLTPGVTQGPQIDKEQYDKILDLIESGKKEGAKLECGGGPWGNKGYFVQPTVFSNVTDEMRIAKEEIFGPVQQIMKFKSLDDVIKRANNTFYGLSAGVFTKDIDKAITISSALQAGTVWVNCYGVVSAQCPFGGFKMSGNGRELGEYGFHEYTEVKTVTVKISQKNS
Active calls of the source: *; ? = inconclusive; / = no result given; ! = repeats disagree; [ ] = dose if it differs, or a comment. Unless noted, calls come from the whole dose curve; as a rule, active = well fitted curve in the direction sought with a large enough effect; inconclusive = small, poorly fitted or top-dose-only effect, or another doubt; inactive = no such curve, though single readings can be large; an effect the other way counts as inactive or inconclusive. Unless noted, % is set by controls: 0 for no effect and ±100 for the full control effect.

SMILES	ALOX12 inhib	IMPase inh	IMPase Li cell	HPGD block	NPSR antag	ALDH1A1 inh
Cc1ccc2nc(SC(C)C(=O)N3CC(C)OC(C)C3)[nH]c2c1 (stereo unspecified)	/	/	-3.4%	/	6.7%	-1.7%
CC1=NN(c2ccccc2)C(=O)/C1=C/c1c(O)n(-c2ccc(F)c(Cl)c2)[nH]c1=O	-6.0%	/	3.5%	-28.2%	-38.5%	14.1µM*
N#C/C(=C\c1ccccc1OCc1ccc(C(=O)O)cc1)C(=O)Nc1ccc(O)cc1	/	/	4.4%	/	-11.7%	5.62µM*
COC(=O)c1ccc(NC(=S)NNC(=O)CC(C)C)cc1	-0.8%	-0.6	-1.9%	28.2µM*	2.9%	-0.2%
CCc1ccccc1N1CSC2=C(C#N)C(c3cc(OC)c(OC)cc3OC)CC(=O)N2C1 (stereo unspecified)	?	8.4	-22.6%[38.3 µM]	7.94µM*	-3.1%[46.1 µM]	?
Cc1ccc(NC(=O)COC(=O)C2(c3ccc(Cl)cc3)CCCC2)cc1	-4.2%	/	17.1%	-8.2%	-56.8%	10µM*
COc1ccc2c(c1)-c1nc(NC(=O)c3cc(Cl)ccc3OC)sc1CC2	/	6.7	/	/	/	/
COc1ccccc1NC(=O)CSc1nnc2c3ccccc3n(C(C)C)c2n1	/	1.5	/	/	/	/
Cc1cccnc1NC(=O)Nc1ccc(F)cc1	6.9%	6.0	-5.4%[38.3 µM]	-12.2%	2.6%[46.1 µM]	6.0%
Cc1cccc(N=Nc2c(C)[nH]n(C(N)=S)c2=O)c1C	/	/	3.4%	/	-15.4%	17.8µM*
CC1CCN(C(=O)C2CCC(CNS(=O)(=O)c3cccc4cccnc34)CC2)CC1 (stereo unspecified)	3.3%	-1.5	-12.9%[38.3 µM]	0.891µM*	-20.7%[46.1 µM]	?
Cc1ccc(C(=O)Nc2ccccc2C(=O)N2CCCC2)cc1[N+](=O)[O-]	-2.8%	/	1.9%	-11.1%	8.8%	3.9%
O=C(NNC(=S)Nc1ccccc1C(F)(F)F)c1cccnc1	/	/	5.4%	/	0.6%	?
Oc1c(N=NC(=S)Nc2ccccc2F)c2ccccc2n1Cc1ccccc1	/	/	-0.5%	/	-18.2%	20µM*
COc1cccc(-c2ccc3c(N)c(C(=O)Nc4cc(C(F)(F)F)ccc4OC)sc3n2)c1	/	1.2	/	/	/	/
CCCCCC(=O)NNC(=O)Cc1ccc([N+](=O)[O-])cc1	/	/	6.0%	/	11.5%	-10.0%
Cc1nc2cnc(Oc3ccccc3)nc2n(C)c1=O	/	/	-0.3%	/	/	?
Cc1ccc(S(=O)(=O)Nc2cccc(N(C)S(C)(=O)=O)c2)cc1[N+](=O)[O-]	/	/	4.5%	/	7.3%	15.8µM*
N/C(Cc1ccccc1)=N\OC(=O)c1cccc2ccccc12	2.4%	/	-7.6%	2.51µM*	-5.0%	-6.1%
Cn1ccnc1SCC(=O)c1ccc(Br)cc1	?	7.4	-9.9%[38.3 µM]	?	-26.3%[46.1 µM]	3.55µM*
Cc1ccc(OCc2nc(-c3ccccn3)no2)c(Br)c1	-8.7%	0.5	-0.5%[38.3 µM]	17.8µM*	?	?
Cc1cc(C)nc(N/N=C/c2c[nH]c3ccccc23)n1	/	/	14.1%	/	-12.9%	1.7%
CC(=O)N(C)Cc1ccc(C(=O)CCl)cc1	/	/	21.1%	/	-1.1%	0.708µM*
CCOC(=O)N1CCN(C(=O)COc2ccc(Cl)cc2)CC1	5.9%	-12.4	19.6%[38.3 µM]	6.3%	2.1%[46.1 µM]	2.5%
CCCCC(=O)NNC(=S)NC(=O)c1cccc([N+](=O)[O-])c1	?	0.6	23.7%[38.3 µM]	8.91µM*	-6.7%[46.1 µM]	1.78µM*
SMILES	ALOX12 inhib	IMPase inh	IMPase Li cell	HPGD block	NPSR antag	ALDH1A1 inh
COc1ccc(CCNC(=O)CSc2n[nH]c(C)c2[N+](=O)[O-])cc1OC	/	/	-3.6%	/	21.6%	28.2µM*
CCOc1ccc(S(=O)(=O)Nc2ccc(C(=O)N/N=C(\C)c3ccc(-n4ccnc4)cc3)cc2)cc1	-1.3%	4.9	46.7%[38.3 µM]	-22.5%	-21.5%[46.1 µM]	15.8µM*
Cc1ccc(-n2c(O)c(/C=N/n3cnnc3)c3ccccc3c2=O)cc1	-17.1%	-3.7	-22.2%[38.3 µM]	?	-14.9%[46.1 µM]	-0.4%
CCOC(=O)c1c(C)oc2ccc(N(C(=O)c3ccncc3)S(=O)(=O)c3ccc(F)cc3C)cc12	/	10.9	/	/	/	/
CN(C)S(=O)(=O)c1cc(S(=O)(=O)N(C)C)c(Cl)cc1N	2.3%	4.3	-2.4%[38.3 µM]	-5.6%	-2.2%[46.1 µM]	12.6µM*
CCn1c(CNc2ccc(Cl)cc2)nnc1SCc1ccc(Cl)cc1	-6.3%	7.0	12.1%	-9.6%	?	?
Cc1cccc2cc(COC(=O)c3ccco3)c(=O)[nH]c12	0.3%	0.1	4.3%[38.3 µM]	-24.8%	-0.3%[7.67 µM]	?
CCOC(=O)c1c(NC(=S)Nc2cc([N+](=O)[O-])ccc2OC)sc2c1CCCCC2	-4.3%	-7.9	-4.0%	-26.6%	-25.2%	?
N#Cc1ccc(CSCC(=O)NN=C2CCCC2)cc1	/	/	-1.3%	/	12.9%	?
Cc1ccccc1C(=O)NNc1ccc(-c2csnn2)cc1	/	/	/	/	7.6%	-0.9%
CCO/N=C(/c1nonc1N)N1CCN(c2ccc([N+](=O)[O-])cc2)CC1	-9.3%	3.4	9.1%[38.3 µM]	-13.6%	-29.4%[46.1 µM]	11.2µM*
c1ccc(CN2CCOCC2)cc1	-5.5%	8.4	17.3%[38.3 µM]	-4.9%	-11.0%[46.1 µM]	6.4%
Cc1nn(CCC(=O)NNC(=S)Nc2ccc([N+](=O)[O-])cc2)c(C)c1[N+](=O)[O-]	/	/	1.5%	/	2.5%	4.47µM*
Cc1ccc(NC(=O)Cn2cnc3cc([N+](=O)[O-])ccc3c2=O)cc1	/	/	/	/	-18.3%	4.5%
CC1CN(C2CCN(C(=O)COc3ccc(Cl)cc3)CC2)CC(C)O1 (stereo unspecified)	-15.1%	3.9	39.7%[38.3 µM]	-2.5%	5.5%[46.1 µM]	12.6µM*

Screens (PubChem BioAssay)
